# Screens (PubChem BioAssay)
# ROS inducer: cancer cell ROS induction; U2OS ROS induction, H2DCF-DA fluorescence; ROS induction (% of piperlongumine), % at 10 µM; 46,000 tested, 2% active; in the data active means ROS induction above about 79%, passing the limit was not always enough; inconclusive means no clear call, values can overlap the other calls;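 further: 0% = DMSO vehicle median and 100% = reference compound median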
# YB-1 expr inh: YB-1 expression inhibition | U2OS, qRT-PCR YB-1 vs CDIP delta delta Cp, 16 h; active compounds read high; zero = DMSO, each unit about twofold | delta delta Cp (YB-1 minus CDIP) (no concentration beside the values) | 30,000 tested, 0.37% active;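 active means delta delta Cp rounded down to an integer at or above 3, about 3 SD of DMSO wells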;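 further: higher means less YB-1 transcript or more CDIP transcript relative to DMSO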
# Starred values were filed as active, the others as inactive; u = inconclusive; x = no result given. This is a sample that favours compounds with a hit; in the whole collection about 2.1% have one here.
SMILES,ROS inducer,YB-1 expr inh
C[C@H]1CN([C@@H](C)CO)C(=O)CCCn2nncc2CO[C@@H]1CN(C)CC1CC1,71.1,-0.0813
C[C@H](CO)N1C[C@H](C)[C@H](CN(C)Cc2ccccc2)Oc2ccc(NC(=O)CCC(F)(F)F)cc2CC1=O,u,0.14
Cc1noc(C)c1NC(=O)N(C)C[C@H]1Oc2ccc(NC(=O)Nc3ccc4c(c3)OCO4)cc2CC(=O)N([C@@H](C)CO)C[C@@H]1C,-8.3,-0.0576
C[C@@H]1CN([C@H](C)CO)C(=O)c2cc(NC(=O)C3CCCCC3)ccc2O[C@H]1CN(C)C(=O)Nc1ccc(C(F)(F)F)cc1,41.9,-0.0981
COc1ccc(NC(=O)N(C)C[C@H]2Oc3c(NC(=O)Nc4ccc(F)cc4)cccc3C(=O)N([C@@H](C)CO)C[C@H]2C)cc1,5.5,0.154
CCOC(=O)c1nn(-c2ccccc2)c(C#N)c1NC(=O)c1nn(CC)cc1Br,166.0*,-0.267
CC(=O)O[C@@H]1[C@@H](O)[C@H](C)O[C@@H](O[C@H]2[C@@H]3C=CO[C@@H](O[C@@H]4O[C@H](CO)[C@@H](O)[C@H](O)[C@H]4O)[C@@H]3[C@@]3(CO)O[C@@H]23)[C@@H]1OC(=O)/C=C/c1ccc(O)cc1,73.4,0.0533
C[C@@H]1CCCCO[C@H](CN(C)S(=O)(=O)c2ccc(F)cc2)[C@@H](C)CN([C@H](C)CO)C(=O)c2cc(NS(=O)(=O)c3ccc(F)cc3)ccc2O1,36.6,0.0988
COc1ccc(-n2c(-c3cccc(OC)c3)csc2=NCc2cccnc2)cc1,115.9*,0.338
Cc1ccc(S(=O)(=O)N(C)C[C@H]2Oc3ccc(NC(=O)CCCN(C)C)cc3C(=O)N([C@H](C)CO)C[C@@H]2C)cc1,-2.6,-0.118
COc1ccc(C)cc1N(CC(=O)Nc1cccc(Cl)c1Cl)S(C)(=O)=O,85.4*,x
CC1(C)CC(=O)C=C(Sc2nc3ccccc3o2)C1,46.4,1.39
O=C1c2ccccc2-c2c(NCCc3ccccc3)c(=O)[nH]c3cccc1c23,813.2*,-0.481
Cc1cc(C(=O)Nc2cccc3c2O[C@H](CN(C)Cc2ccc(Oc4ccccc4)cc2)[C@@H](C)CN([C@H](C)CO)C3=O)n(C)n1,171.6*,0.0574
S=c1nn[nH]n1CCc1ccc(Cl)cc1,8.7,x
NC(=O)C(Cc1ccccc1)NS(=O)(=O)c1ccc2oc3ccccc3c2c1 (centres undefined),164.9*,x
COc1cc(/C=N/NC(=O)CCCCCC(=O)O)c([N+](=O)[O-])cc1OC,-4.7,0.108
CC1C/C(=C/c2cccn2C)C(=O)/C(=C/c2cccn2C)C1 (centres undefined),260.8*,x
Cc1ccc2c(c1)c1nnc(SCCN3CCOCC3)nc1n2C,3.6,x
C=CCOc1ccc2ccccc2c1CNc1nn[nH]n1,10.0,x
C[C@@H]1CN([C@H](C)CO)C(=O)Cc2cc(NC(=O)c3ccncc3)ccc2O[C@H]1CN(C)Cc1ccc(Oc2ccccc2)cc1,126.8*,-0.00392
C[C@H](CO)N1C[C@H](C)[C@@H](CN(C)S(=O)(=O)c2cccs2)Oc2c(NC(=O)c3nc4ccccc4s3)cccc2C1=O,62.5,0.255
C[C@H]1CN([C@@H](C)CO)C(=O)c2cccc(NC(=O)C3CC3)c2O[C@H]1CN(C)C,-7.3,0.184
Cc1cccc(C2Sc3ccccc3N=C3c4ccccc4C(=O)C32)c1 (centres undefined),105.5*,0.0848
CCOC(=O)c1c(CN2CCCCC2)n(-c2ccccc2)c2cc(Br)c(OC)cc12,120.9*,0.219
SMILES,ROS inducer,YB-1 expr inh
C[C@@H]1CCCCO[C@@H](CN(C)S(=O)(=O)c2ccccc2)[C@@H](C)CN([C@H](C)CO)C(=O)c2cc(NS(=O)(=O)c3ccc(F)cc3)ccc2O1,205.9*,-0.263
O=C(O)c1ccccc1C(=O)NCC1CCCO1 (centres undefined),2.8,x
O=C(NCc1ccc(Cl)cc1)C1CCC(CNS(=O)(=O)c2ccc(Cl)cc2)CC1 (centres undefined),-7.6,x
O=C(O)c1cc(-c2ccccc2)nc2ccccc12,1.8,-0.112
CCOc1ccc(NC(=O)NN2C(C)CCCC2C)cc1 (centres undefined),13.0,x
Cc1cc(C(=O)Nc2cccc3c2O[C@H](CN(C)S(=O)(=O)c2cccs2)[C@H](C)CN([C@@H](C)CO)C3=O)n(C)n1,13.7,20.1*
O=C(C1=C[C@@H](c2ccc3c(c2)Cc2ccccc2-3)C[C@@H](OCc2ccc(CO)cc2)O1)N1CCN(Cc2ccc3c(c2)OCO3)CC1,29.5,0.158
COC(=O)c1ccc(C(=O)OC)c(NC(=O)COc2ccccc2OC)c1,28.5,x
Cc1nc(SCC(=O)Nc2ccc3c(c2)OCCO3)c2c3c(sc2n1)CCC3,-4.7,x
COc1ccccc1NC(=O)CSc1nccc(=O)[nH]1,-6.1,x
C[C@@H]1CCCCO[C@@H](CN(C)C(=O)CCCN(C)C)[C@@H](C)CN([C@H](C)CO)C(=O)c2cc(NS(C)(=O)=O)ccc2O1,-8.5,9.69*
COc1ccc(CCNC(=O)C(=O)Nc2ccc(C(C)(C)C)cc2)cc1OC,-2.8,x
COC(=O)[C@H](Cc1ccc(O)cc1)NC(=O)c1cccc(Cl)c1,14.1,-0.0808
Cc1ccc(-c2cc(C(F)F)n3ncc(C(=O)NCCCN4CCOCC4)c3n2)cc1,137.1*,x
